Laboratory results reported in PMC7862700, “An all-to-all approach to the identification of sequence-specific readers for epigenetic DNA modifications on cytosine”.

Columns and labels:
Assay in all cases: DAPPL (digital affinity profiling via proximity ligation, sequencing); 10 mM Tris-HCl pH 7.5, 50 mM NaCl, 1 mM DTT, 4% glycerol, room temperature, 30 min; GST-TFs on glutathione beads, 16-mer random dsDNA library, 0.1% formaldehyde crosslink after washing; high values mean tight binding
FLI1 = biological target: T1, FLI1 (Homo sapiens, UniProt Q01543 1-452); conditions: protein: recombinant; tags: N-terminal GST; dsDNA, one strand shown
T1 sequence: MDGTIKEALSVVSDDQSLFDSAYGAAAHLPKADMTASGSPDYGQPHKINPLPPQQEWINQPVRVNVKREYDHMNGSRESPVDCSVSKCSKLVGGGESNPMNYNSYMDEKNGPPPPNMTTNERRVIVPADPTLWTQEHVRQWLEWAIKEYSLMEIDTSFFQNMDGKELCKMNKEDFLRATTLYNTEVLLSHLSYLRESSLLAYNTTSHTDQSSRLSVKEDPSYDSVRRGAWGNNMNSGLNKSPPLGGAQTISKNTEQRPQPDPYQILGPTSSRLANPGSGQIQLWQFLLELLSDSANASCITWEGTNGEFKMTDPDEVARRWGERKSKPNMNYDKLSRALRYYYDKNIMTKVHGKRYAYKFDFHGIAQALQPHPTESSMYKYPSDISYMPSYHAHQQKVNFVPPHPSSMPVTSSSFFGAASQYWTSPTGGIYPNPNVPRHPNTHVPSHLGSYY
Procedure, shortened: (§1)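 Binding signal is each hexamer's read frequency for a factor divided by its frequency in the tag-only sample. The factors were GST-fused human transcription factors from yeast, captured on glutathione beads, DNA-barcoded and pooled with that sample. Pools were incubated with 200 nmole of a random double-stranded 16-mer DNA library in Tris/NaCl/DTT/glycerol buffer at room temperature for 30 min, then washed, crosslinked with 0.1% formaldehyde, proximity-ligated with BsaI/T4 ligase (1 h, 37 °C), PCR-amplified and sequenced on an Illumina NextSeq500.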

ELK1 = biological target: T2, ELK1 (Homo sapiens, UniProt P19419 1-428); conditions: protein: recombinant; tags: N-terminal GST; dsDNA, one strand shown
T2 sequence: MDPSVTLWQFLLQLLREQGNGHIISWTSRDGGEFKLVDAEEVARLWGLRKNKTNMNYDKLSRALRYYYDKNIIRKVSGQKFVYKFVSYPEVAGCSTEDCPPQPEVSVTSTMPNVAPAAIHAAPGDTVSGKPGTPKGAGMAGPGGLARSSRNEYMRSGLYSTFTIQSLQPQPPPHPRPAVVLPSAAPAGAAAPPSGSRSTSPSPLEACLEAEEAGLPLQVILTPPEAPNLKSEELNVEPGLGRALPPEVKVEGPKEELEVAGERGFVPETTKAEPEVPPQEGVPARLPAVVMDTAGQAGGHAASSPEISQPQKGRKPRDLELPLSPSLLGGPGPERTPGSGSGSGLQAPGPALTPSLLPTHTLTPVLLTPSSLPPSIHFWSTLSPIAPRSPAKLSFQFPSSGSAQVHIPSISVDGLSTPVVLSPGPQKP
Procedure, shortened: as §1

GABPA = biological target: T3, GABPA (Homo sapiens, UniProt Q06546 1-454); conditions: protein: recombinant; tags: N-terminal GST; dsDNA, one strand shown
T3 sequence: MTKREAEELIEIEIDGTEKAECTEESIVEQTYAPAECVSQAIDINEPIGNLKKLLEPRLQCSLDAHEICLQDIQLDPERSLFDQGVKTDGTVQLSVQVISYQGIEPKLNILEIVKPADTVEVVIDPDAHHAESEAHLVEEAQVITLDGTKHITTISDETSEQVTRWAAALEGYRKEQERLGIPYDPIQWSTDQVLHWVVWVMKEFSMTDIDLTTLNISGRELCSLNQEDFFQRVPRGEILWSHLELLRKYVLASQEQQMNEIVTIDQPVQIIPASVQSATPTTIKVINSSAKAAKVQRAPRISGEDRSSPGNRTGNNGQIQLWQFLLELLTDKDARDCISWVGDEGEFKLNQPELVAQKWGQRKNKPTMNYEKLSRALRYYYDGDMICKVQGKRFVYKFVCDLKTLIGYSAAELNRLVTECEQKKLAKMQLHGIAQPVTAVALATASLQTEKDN
Procedure, shortened: as §1

ERG = biological target: T4, ERG (Homo sapiens, UniProt P11308 1-479); conditions: protein: recombinant; tags: N-terminal GST; dsDNA, one strand shown
T4 sequence: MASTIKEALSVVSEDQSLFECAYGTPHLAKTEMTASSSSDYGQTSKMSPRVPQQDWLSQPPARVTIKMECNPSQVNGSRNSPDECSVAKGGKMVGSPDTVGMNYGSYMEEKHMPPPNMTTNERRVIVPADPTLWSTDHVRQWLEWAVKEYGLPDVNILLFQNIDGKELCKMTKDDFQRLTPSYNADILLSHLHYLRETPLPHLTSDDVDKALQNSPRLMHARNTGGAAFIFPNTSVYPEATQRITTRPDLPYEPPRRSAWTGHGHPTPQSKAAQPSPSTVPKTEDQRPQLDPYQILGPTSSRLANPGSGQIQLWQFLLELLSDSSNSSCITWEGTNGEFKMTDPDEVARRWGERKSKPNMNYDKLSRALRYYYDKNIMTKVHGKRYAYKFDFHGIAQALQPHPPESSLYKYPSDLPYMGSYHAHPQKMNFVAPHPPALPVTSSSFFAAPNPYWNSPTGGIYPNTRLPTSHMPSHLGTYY
Procedure, shortened: as §1

ELF1 = ELF1 (Homo sapiens, UniProt P32519 1-619); conditions: protein: recombinant; tags: N-terminal GST; dsDNA, one strand shown
Procedure, shortened: as §1

EHF = biological target: T5, EHF (Homo sapiens, UniProt Q9NZC4 1-300); conditions: protein: recombinant; tags: N-terminal GST; dsDNA, one strand shown
T5 sequence: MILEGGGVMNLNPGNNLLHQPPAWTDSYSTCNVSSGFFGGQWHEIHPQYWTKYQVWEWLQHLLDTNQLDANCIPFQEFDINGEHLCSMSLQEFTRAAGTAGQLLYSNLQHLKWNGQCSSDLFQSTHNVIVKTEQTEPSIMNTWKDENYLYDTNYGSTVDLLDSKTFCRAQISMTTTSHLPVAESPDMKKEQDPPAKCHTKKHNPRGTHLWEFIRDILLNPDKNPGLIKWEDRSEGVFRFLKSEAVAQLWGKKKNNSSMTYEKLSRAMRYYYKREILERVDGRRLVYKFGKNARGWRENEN
Procedure, shortened: as §1

SPI1 = SPI1 (Homo sapiens, UniProt P17947 1-270); conditions: protein: recombinant; tags: N-terminal GST; dsDNA, one strand shown
Procedure, shortened: as §1

SPIB = SPIB (Homo sapiens, UniProt Q01892 1-262); conditions: protein: recombinant; tags: N-terminal GST; dsDNA, one strand shown
Procedure, shortened: as §1

ELK3 = biological target: T6, ELK3 (Homo sapiens, UniProt P41970 1-407); conditions: protein: recombinant; tags: N-terminal GST; dsDNA, one strand shown
T6 sequence: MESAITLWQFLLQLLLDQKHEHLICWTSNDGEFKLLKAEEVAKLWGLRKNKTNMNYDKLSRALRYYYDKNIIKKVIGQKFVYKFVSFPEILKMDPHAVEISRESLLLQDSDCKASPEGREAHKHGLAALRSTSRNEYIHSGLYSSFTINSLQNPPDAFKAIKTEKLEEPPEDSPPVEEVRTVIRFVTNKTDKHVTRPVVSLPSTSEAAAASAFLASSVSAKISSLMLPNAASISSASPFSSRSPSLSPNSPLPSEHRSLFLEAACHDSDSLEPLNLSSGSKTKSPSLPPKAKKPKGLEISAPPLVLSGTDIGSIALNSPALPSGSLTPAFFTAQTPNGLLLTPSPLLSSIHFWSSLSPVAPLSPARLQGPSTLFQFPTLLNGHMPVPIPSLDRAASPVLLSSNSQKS
Procedure, shortened: as §1

FEV = biological target: T7, FEV (Homo sapiens, UniProt Q99581 1-238); conditions: protein: recombinant; tags: N-terminal GST; dsDNA, one strand shown
T7 sequence: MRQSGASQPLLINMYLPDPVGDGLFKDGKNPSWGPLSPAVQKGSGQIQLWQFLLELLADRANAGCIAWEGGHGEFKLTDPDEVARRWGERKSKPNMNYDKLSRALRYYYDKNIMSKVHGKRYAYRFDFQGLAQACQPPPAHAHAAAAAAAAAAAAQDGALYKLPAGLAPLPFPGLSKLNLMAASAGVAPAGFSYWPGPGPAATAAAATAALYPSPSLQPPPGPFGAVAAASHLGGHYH
Procedure, shortened: as §1

ETV5 = ETV5 (Homo sapiens, UniProt P41161 1-510); conditions: protein: recombinant; tags: N-terminal GST; dsDNA, one strand shown
Procedure, shortened: as §1

HSF1 = HSF1 (Homo sapiens, UniProt Q00613 1-529); conditions: protein: recombinant; tags: N-terminal GST; chain copies: 3; dsDNA, one strand shown
Procedure, shortened: as §1

SPIC = biological target: T8, SPIC (Homo sapiens, UniProt Q8N5J4 1-248); conditions: protein: recombinant; tags: N-terminal GST; dsDNA, one strand shown
T8 sequence: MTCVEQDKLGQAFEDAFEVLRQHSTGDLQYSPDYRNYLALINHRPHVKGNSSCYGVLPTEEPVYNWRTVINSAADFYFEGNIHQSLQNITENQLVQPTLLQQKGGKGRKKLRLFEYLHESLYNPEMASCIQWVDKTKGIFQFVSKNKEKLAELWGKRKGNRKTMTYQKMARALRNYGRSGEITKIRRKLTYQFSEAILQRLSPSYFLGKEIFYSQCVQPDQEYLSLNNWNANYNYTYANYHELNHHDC
Procedure, shortened: as §1

ELF4 = ELF4 (Homo sapiens, UniProt Q99607 1-663); conditions: protein: recombinant; tags: N-terminal GST; dsDNA, one strand shown
Procedure, shortened: as §1

ELK4 = biological target: T9, ELK4 (Homo sapiens, UniProt P28324-2 1-405); conditions: protein: recombinant; tags: N-terminal GST; dsDNA, one strand shown
T9 sequence: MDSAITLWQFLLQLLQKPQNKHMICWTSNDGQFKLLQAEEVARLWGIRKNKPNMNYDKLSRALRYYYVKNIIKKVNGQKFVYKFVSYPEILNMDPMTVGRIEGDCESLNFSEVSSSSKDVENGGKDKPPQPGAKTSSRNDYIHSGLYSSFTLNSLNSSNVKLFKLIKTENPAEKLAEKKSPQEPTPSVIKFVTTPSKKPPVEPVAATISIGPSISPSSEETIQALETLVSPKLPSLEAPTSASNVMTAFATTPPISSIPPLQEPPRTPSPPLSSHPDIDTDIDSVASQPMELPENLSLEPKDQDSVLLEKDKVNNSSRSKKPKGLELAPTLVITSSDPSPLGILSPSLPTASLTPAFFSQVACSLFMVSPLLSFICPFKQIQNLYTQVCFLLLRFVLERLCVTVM
Procedure, shortened: as §1

ETV2 = biological target: T10, ETV2 (Homo sapiens, UniProt O00321 1-342); conditions: protein: recombinant; tags: N-terminal GST; dsDNA, one strand shown
T10 sequence: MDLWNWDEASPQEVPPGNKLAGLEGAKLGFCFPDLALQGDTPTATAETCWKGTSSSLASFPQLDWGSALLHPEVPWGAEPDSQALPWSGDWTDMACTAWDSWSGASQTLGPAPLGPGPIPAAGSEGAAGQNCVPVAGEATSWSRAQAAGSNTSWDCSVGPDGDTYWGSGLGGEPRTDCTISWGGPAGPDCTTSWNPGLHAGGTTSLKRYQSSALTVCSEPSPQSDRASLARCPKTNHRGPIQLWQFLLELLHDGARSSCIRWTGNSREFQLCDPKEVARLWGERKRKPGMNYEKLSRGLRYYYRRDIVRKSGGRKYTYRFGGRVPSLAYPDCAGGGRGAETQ
Procedure, shortened: as §1

ELF3 = biological target: T11, ELF3 (Homo sapiens, UniProt P78545 1-371); conditions: protein: recombinant; tags: N-terminal GST; dsDNA, one strand shown
T11 sequence: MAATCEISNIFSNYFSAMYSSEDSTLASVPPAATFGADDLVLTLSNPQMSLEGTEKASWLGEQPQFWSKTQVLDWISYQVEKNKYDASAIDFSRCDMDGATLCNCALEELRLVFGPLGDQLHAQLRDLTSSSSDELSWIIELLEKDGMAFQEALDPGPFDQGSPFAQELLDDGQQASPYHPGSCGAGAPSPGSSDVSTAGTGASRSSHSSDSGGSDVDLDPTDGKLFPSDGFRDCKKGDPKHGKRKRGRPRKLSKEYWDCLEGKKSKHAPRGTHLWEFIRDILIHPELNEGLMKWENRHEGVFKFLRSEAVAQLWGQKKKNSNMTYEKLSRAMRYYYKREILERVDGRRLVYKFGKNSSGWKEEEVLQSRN
Procedure, shortened: as §1

CRX = CRX (Homo sapiens, UniProt O43186 1-299); conditions: protein: recombinant; tags: N-terminal GST; dsDNA, one strand shown
Procedure, shortened: as §1

ETV1 = ETV1 (Homo sapiens, UniProt P50549 1-477); conditions: protein: recombinant; tags: N-terminal GST; dsDNA, one strand shown
Procedure, shortened: as §1

Chain of ELF1 (P32519 whole entry): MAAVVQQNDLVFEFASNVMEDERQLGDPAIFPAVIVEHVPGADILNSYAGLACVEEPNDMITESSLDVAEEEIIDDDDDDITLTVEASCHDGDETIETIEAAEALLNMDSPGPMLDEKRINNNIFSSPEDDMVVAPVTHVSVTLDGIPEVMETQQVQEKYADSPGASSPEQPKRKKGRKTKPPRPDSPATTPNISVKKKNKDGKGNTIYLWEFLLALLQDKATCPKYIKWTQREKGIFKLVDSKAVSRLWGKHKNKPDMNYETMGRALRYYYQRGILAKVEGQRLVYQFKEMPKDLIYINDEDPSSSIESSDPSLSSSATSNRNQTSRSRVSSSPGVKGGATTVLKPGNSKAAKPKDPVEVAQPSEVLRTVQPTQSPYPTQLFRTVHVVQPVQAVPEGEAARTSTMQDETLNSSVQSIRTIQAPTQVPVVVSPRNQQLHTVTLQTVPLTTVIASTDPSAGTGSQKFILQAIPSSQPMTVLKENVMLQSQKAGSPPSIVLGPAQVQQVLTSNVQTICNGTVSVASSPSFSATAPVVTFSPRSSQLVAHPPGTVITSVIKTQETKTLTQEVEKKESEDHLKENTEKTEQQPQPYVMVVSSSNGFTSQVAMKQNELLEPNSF
Chain of ETV5 (P41161 whole entry): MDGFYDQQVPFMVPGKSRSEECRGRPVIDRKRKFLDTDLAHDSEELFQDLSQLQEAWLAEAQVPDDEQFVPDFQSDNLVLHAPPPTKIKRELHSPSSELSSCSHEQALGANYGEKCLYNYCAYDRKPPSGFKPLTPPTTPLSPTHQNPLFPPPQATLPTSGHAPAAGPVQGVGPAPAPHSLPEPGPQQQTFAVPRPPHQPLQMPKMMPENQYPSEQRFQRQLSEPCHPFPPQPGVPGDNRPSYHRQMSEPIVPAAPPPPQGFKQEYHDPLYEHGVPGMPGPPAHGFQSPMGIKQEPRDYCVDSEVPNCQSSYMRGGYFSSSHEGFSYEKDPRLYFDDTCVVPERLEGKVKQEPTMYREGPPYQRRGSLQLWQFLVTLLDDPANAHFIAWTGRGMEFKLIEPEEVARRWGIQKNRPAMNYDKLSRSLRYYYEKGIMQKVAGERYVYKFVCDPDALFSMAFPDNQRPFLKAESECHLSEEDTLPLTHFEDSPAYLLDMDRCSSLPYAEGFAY
Chain of ELF4 (Q99607 whole entry): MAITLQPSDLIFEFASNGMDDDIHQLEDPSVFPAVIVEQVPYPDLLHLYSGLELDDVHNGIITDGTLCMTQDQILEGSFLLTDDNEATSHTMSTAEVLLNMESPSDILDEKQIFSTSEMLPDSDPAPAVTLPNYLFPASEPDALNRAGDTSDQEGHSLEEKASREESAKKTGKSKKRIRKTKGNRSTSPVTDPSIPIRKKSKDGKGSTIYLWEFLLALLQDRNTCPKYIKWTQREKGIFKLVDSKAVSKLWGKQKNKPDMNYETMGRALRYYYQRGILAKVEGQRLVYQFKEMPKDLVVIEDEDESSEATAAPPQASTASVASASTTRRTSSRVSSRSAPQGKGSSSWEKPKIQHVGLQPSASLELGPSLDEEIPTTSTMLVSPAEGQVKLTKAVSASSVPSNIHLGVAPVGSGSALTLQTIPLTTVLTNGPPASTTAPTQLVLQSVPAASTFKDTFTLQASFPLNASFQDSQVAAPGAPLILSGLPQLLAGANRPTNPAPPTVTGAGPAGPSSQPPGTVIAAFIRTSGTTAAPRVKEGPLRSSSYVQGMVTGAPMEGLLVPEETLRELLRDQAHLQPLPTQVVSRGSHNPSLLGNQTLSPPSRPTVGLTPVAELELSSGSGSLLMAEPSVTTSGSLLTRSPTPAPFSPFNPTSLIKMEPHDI
Chain of ETV1 (P50549 whole entry): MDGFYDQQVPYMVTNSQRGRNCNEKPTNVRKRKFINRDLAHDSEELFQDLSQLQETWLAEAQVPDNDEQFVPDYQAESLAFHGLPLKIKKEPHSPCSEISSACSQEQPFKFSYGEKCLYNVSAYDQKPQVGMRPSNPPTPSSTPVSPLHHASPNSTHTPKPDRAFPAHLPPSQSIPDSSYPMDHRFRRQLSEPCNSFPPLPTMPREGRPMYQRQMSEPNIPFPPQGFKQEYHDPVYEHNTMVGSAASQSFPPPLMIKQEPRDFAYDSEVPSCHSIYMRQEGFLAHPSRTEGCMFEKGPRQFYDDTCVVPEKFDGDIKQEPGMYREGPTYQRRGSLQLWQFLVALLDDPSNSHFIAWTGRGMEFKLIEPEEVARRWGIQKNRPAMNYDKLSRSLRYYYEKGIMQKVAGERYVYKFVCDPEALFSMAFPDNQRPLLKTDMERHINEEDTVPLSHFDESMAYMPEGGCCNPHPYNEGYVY
Chain of HSF1 (Q00613 whole entry): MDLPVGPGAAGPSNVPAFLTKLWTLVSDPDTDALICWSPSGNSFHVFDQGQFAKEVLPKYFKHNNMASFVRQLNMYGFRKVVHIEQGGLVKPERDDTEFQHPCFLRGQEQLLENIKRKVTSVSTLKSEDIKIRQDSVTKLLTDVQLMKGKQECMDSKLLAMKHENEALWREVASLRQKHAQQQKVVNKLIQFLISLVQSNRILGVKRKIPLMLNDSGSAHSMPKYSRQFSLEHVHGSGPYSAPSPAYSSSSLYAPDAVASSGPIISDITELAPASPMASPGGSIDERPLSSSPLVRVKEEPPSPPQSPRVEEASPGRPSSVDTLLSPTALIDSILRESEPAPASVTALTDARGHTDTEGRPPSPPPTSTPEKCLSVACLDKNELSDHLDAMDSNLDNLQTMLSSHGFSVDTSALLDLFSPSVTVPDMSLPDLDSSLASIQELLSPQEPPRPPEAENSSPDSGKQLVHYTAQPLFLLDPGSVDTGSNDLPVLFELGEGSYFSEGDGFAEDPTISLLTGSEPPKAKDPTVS
Chain of CRX (O43186 whole entry): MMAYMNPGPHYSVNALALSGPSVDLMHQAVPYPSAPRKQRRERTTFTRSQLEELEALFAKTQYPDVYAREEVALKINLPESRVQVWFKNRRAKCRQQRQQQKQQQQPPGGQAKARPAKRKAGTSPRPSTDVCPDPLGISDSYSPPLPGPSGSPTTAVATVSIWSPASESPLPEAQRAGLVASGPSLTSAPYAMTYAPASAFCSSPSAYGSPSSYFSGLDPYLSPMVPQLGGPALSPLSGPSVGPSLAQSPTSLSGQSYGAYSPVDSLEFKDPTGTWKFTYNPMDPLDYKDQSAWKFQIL
Chain of SPIB (Q01892 whole entry): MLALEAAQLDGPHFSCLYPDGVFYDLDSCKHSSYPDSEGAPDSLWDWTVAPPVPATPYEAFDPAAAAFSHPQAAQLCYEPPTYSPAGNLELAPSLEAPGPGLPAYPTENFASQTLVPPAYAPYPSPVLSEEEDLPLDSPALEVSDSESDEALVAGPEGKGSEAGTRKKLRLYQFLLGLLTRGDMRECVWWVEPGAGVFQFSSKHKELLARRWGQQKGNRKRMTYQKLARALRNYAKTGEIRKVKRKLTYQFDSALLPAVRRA

With ATTCCC the binding signal (FLI1) was 1.37 fold enrichment (6-mer frequency, TF over GST control), the binding signal (ELK1) was 1.32 fold enrichment (6-mer frequency, TF over GST control) and the binding signal (GABPA) was 1.38 fold enrichment (6-mer frequency, TF over GST control). For the same sequence, the binding signal (ERG) was 1.3 fold enrichment (6-mer frequency, TF over GST control), the binding signal (ELF1) was 1.4 fold enrichment (6-mer frequency, TF over GST control) and the binding signal (EHF) was 1.35 fold enrichment (6-mer frequency, TF over GST control). For the same sequence, the binding signal (SPI1) was 1.34 fold enrichment (6-mer frequency, TF over GST control), the binding signal (SPIB) was 1.48 fold enrichment (6-mer frequency, TF over GST control) and the binding signal (ELK3) was 1.44 fold enrichment (6-mer frequency, TF over GST control). For the same sequence, the binding signal (FEV) was 1.42 fold enrichment (6-mer frequency, TF over GST control), the binding signal (ETV5) was 1.44 fold enrichment (6-mer frequency, TF over GST control) and the binding signal (HSF1) was 1.61 fold enrichment (6-mer frequency, TF over GST control). For the same sequence, the binding signal (SPIC) was 1.41 fold enrichment (6-mer frequency, TF over GST control), the binding signal (ELF4) was 1.47 fold enrichment (6-mer frequency, TF over GST control) and the binding signal (ELK4) was 1.24 fold enrichment (6-mer frequency, TF over GST control). For the same sequence, the binding signal (ETV2) was 1.42 fold enrichment (6-mer frequency, TF over GST control), the binding signal (ELF3) was 1.35 fold enrichment (6-mer frequency, TF over GST control) and the binding signal (CRX) was 1.57 fold enrichment (6-mer frequency, TF over GST control). The binding signal (ETV1) was 1.4 fold enrichment (6-mer frequency, TF over GST control).
